Compounds with a hit are over-represented: about 9% of the library has one in this group of screens.
Lamin A splicing = qHTS Assay for Modulators of Lamin A Splicing; HeLa LMNA splicing GFP/RFP minigene ratio, 48 h; Potency, µM (series often up to 46.1 µM), usual class: inhibitors; 200,000 tested, 0.01% active; active = well fitted inhibition curve with a large enough effect in the signal ratio, with a control signal flat, not every such curve was filed as active; inconclusive = small, poorly fitted or top-dose-only effect, or effect the other way, or a change in a side signal; the % refers to the signal ratio
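S3 HeLa stable clones carrying a lamin A-EGFP splicing minigene plus DsRed2 were seeded at 600 cells/well in Opti-MEM with 2% FBS, pin-dosed and incubated 48 h at 37°C. Acumen cytometry (488 nm) gave the GFP/RFP total-intensity ratio.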
HPGD inh = qHTS Assay for Inhibitors of HPGD (15-Hydroxyprostaglandin Dehydrogenase) | 15-hydroxyprostaglandin dehydrogenase [NAD(+)] (Homo sapiens), P15428 | purified HPGD, NADH fluorescence kinetic, PGE2 substrate | Potency, µM, usual class: inhibitors | 150,000 tested, 4.3% active
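20 nM HPGD preincubated 15 min at room temperature with compound in 50 mM Tris-HCl pH 8, 0.01% Tween 20. Started with 1 mM NAD+ and 30 uM prostaglandin E2; NADH fluorescence (360/450 nm) read 5 times over 30-s intervals, last minus first.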
KinaseGlo FLuc = Counterscreen for Luciferase (Kinase-Glo TM) Inhibition. 200,000 tested, 0.28% active. Kinase-Glo luciferase, ATP luminescence, 8 min. Luciferin 4-monooxygenase (Photuris pensylvanica), Q27757. Potency, µM (titrated, usually from 38.3 µM), most hits filed as inhibitors; active = well fitted curve in the direction sought with a large enough effect; inconclusive = small, poorly fitted or top-dose-only effect, or another doubt; inactive = no such curve, though single readings can be large; an effect the other way counts as inactive or inconclusive; note: nearly all actives have a fitted effect of over 60% in size
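Compound is pinned into ATP-containing buffer (10 uM ATP, imidazole pH 7.2, 7 mM MgCl2). Kinase-Glo luciferase reagent is then added. Light output is recorded following an 8-min room-temperature incubation.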
ALDH1A1 block = qHTS Assay for Inhibitors of Aldehyde Dehydrogenase 1 (ALDH1A1); 220,000 tested, 7.3% active; Purified ALDH1A1, NADH fluorescence, propionaldehyde substrate; Potency, µM (titrated, usually from 75.3 µM), hits mostly inhibitors; Aldehyde dehydrogenase 1A1 (Homo sapiens), P00352
Target sequence (P00352 whole entry, looked up): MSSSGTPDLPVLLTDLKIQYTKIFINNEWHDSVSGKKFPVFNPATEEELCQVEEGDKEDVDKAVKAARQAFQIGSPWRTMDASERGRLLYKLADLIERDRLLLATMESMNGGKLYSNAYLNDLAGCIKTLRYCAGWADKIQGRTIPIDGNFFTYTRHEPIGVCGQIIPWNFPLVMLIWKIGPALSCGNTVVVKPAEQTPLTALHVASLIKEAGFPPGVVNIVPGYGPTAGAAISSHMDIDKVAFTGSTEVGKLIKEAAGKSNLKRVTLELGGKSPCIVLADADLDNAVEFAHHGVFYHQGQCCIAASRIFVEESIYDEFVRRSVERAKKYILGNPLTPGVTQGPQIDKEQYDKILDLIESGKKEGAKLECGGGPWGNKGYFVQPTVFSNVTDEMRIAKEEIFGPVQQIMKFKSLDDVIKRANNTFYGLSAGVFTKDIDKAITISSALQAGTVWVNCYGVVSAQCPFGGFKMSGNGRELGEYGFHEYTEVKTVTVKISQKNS
IMPase Li inh = qHTS Assay for Identifying the Cell-Membrane Permeable IMPase Inhibitors: Potentiation with Lithium; Potency, µM (top dose mostly 59.4 µM), most hits filed as inhibitors; AID 1457, 2008; CHO-M1 cells, IP1 TR-FRET (IP-One), carbachol + lithium; 210,000 tested, 0.35% active; active = well fitted curve in the direction sought with a large enough effect; inconclusive = small, poorly fitted or top-dose-only effect, or another doubt; inactive = no such curve, though single readings can be large; an effect the other way counts as inactive or inconclusive;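 note: IP1 builds up when IMPase is blocked and the TR-FRET signal falls; nearly all actives have a fitted effect of over 50% in size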
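CHO cells stably expressing M1 receptor (2000/well, cultured 16–30 h) treated 30 min at 37C with compound plus low lithium. Cytosolic IP1 by TR-FRET (665/620 ratio and 620 channel) after 10 min lysis; AC50 by Hill fit.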
A number is an active result; . = inactive; ? = inconclusive; / = not tested or not shown; [ ] = remark or other dose. Unless noted, calls come from the whole dose curve; as a rule, active = well fitted inhibition curve with a large enough effect (not every such curve was filed as active); inconclusive = small, poorly fitted or top-dose-only effect, or another doubt; inactive = no such curve, though single readings can be large or run the other way.

SMILES	Lamin A splicing	HPGD inh	KinaseGlo FLuc	ALDH1A1 block	IMPase Li inh
COc1cccc(/C=C/c2nc3c(cnn3-c3ccccc3)c(=O)[nH]2)c1	?	/	.	?	.
CN(C)C(=O)c1ccc(-c2nnc(NCc3ccccc3)c3ccccc23)cc1	.	2.5µM	.	?	.
O=C(/C=C/c1ccco1)NC(=S)Nc1ccccn1	.	15.8µM	.	?	.
CNCc1ccccc1OCc1ccccc1F	.	/	.	.	.
COc1ccc(/C=C2/SC(=O)NC2=O)cc1	.	/	.	.	.
CC(=O)Nc1ccc(S(=O)(=O)NCC2CCC(C(=O)NCCc3ccc(C)cc3)CC2)cc1 (stereo not drawn)	.	/	/	/	/
CCOC(=O)N1CCN(C(=O)c2ccc(CS(=O)(=O)c3ccccc3OC)o2)CC1	.	.	.	.	.
O=c1[nH]cnc2scc(C3COc4ccccc4O3)c12 (stereo not drawn)	.	.	.	.	.
COC(=O)c1c(-c2ccc(OC)c(OC)c2)csc1N	.	28.2µM	.	3.98µM	.
Cc1cnc(CNc2ncnc3ccc(-c4c(C)noc4C)cc23)cn1	7.1µM	/	/	.	.
O=C(Nc1ccc2c(c1)ncn2-c1ccccc1)c1ccco1	.	32µM	.	?	.
CC(C)CCCC(C)C1CCC2C3CC[C@H]4CC(=O)CC[C@@]4(C)C3CC[C@@]12C (stereo partly drawn)	?	.	.	.	.
O=C(Cn1[nH]c(=O)c2ccccc2c1=O)Nc1ccc(-c2nnc3n2CCCCC3)cc1	.	3.5µM	.	14µM	.
COc1cccc2c1CCC1CC(=O)CC[C@@]21C (stereo partly drawn)	?	.	.	?	.
O=C(NCc1cccs1)c1cnc(Cl)c(Cl)c1	.	/	.	?	.
COc1ccc(CSc2nc3ccccc3[nH]2)cc1	.	.	8.9µM	.	.
CCOC(=O)c1[nH]nc2c1C(=O)N(Cc1ccccc1)C2=O	?	8.9µM	.	?	.
CCn1c(=O)c(C(=O)NCCNCCO)c(O)c2ccccc21	.	.	.	.	.
O=C1S/C(=C\c2ccc(N3CCOCC3)o2)C(=O)N1c1ccccc1	/	/	.	0.89µM	.
NNC(=O)c1ccc(COc2ccc3c(c2)CCC3)cc1	.	.	.	7.94µM	.
CCOc1cc(S(=O)(=O)N2CCCCC2)ccc1Cl	.	.	.	22µM	.
O=C(Nc1ccc(OC(=O)c2ccco2)cc1)c1ccco1	.	.	13µM	.	.
O=C(CNC(=S)N(Cc1ccccc1)Cc1cccnc1)NC1CCCCC1	.	.	.	12.6µM	.
CCOc1cc(C2C(C#N)=C(N)SC(N)=C2C#N)ccc1OCCN1CCOCC1	.	22µM	.	7.9µM	?
CCOc1ccccc1NC(=O)CSc1nccn1-c1cccc(C)c1	.	/	/	/	/
SMILES	Lamin A splicing	HPGD inh	KinaseGlo FLuc	ALDH1A1 block	IMPase Li inh
Cc1ccc(-c2nn(-c3ccccc3)cc2NC(=O)CCl)cc1	?	/	.	20µM	.
Clc1ccc(CN2CCCN(Cc3ccc(Cl)cc3)C2c2cc3ccccc3c3ccccc23)cc1	/	.	.[7.66 µM]	.[13.5 µM]	.
COCCNC(=O)CSc1nc(-c2ccc(C)cc2)nc2c1c(=O)n(C)c(=O)n2C	.	/	/	/	/
O=S(=O)(c1ccccc1)N1C2CCC1CC(O)(c1cccnc1)C2 (stereo not drawn)	.	.	.	12.6µM	.
O=C1CC(SCc2nc3ccccc3[nH]2)C(=O)N1c1cccc(Cl)c1 (stereo not drawn)	.	.	.	11µM	.
O=C(NNc1nc2ccc(F)cc2s1)c1cccc(F)c1	/	/	.	.	.
Cc1ccc(/C=c2\sc3n(c2=O)CN(c2cccc(Br)c2)CN=3)o1	.	.	.	20µM	.
NC(=O)c1ccc(NC(=O)CN2CCN(c3ccc(Cl)cc3)CC2)cc1	/	/	.	22µM	.
O=C(CCN1C(=O)C2C3C=CC(C3)C2C1=O)N1CCN(c2ccc([N+](=O)[O-])cc2)CC1 (stereo not drawn)	/	/	.	6.31µM	.
